# Pf growth 96h = P. falciparum growth inhibition at 96 hour, primary screen for plastid delayed-death inhibitors. P. falciparum luciferase reporter growth, 96 h. Potency, µM (series often up to 28.7 µM), for inactives: top-dose activity change, negative = inhibition, usual class: inhibitors. hit rate 6.9% among 320,000. AID 504834; note: % is set by controls: 0 for no effect and ±100 for the full control effect
#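 Compounds incubated with erythrocytes infected by luciferase-expressing P. falciparum (2% hematocrit, 0.05% parasitemia final) for 96 hours, 37 C in 5% CO2. Growth inhibition scored as decreased luciferase luminescence.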
# NS1 function inh = influenza NS1 inhibition. Potency, µM (top dose mostly 46.1 µM), without a hit: top-dose activity, positive = more growth. hit rate 0.4% among 270,000; calls by dose curve; note: actives are rising curves; nearly all actives have a fitted effect of over 50% in size
#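 Growth recovery, yeast-based: influenza A NS1 expressed in S. cerevisiae causes slow growth, and suppressors are detected by OD600. The parent strain without NS1 is used as positive control.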
# Pf growth 48h = P. falciparum growth inhibition at 48 hours (one generation) | P. falciparum luciferase growth in erythrocytes, 48 h | Potency, µM (titrated, usually from 28.7 µM), for the others: at the top dose activity change, negative = inhibition, most hits filed as inhibitors | hit rate 5.9% among 310,000 | AID 504832; note: % is set by controls: 0 for no effect and ±100 for the full control effect
#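 Here the parasites carry a stable luciferase gene and grow inside erythrocytes in Albumax-based RPMI medium with compound for one erythrocytic cycle. Activity is scored as loss of luminescent signal.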
# Sm TGR block = blocks Schistosoma mansoni thioredoxin glutathione reductase; purified TGR, DTNB reduction, TNB absorbance 405 nm; Potency, µM (highest dose often 114 µM), for the others: top-dose activity change, negative = inhibition, most hits filed as inhibitors; hit rate 3% among 360,000; AID 485364; note: % is set by controls: 0 for no effect and ±100 for the full control effect; nearly all actives have a fitted effect of over 60% in size
#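 TGR 20 nM + NADPH 100 uM (dispensed conc.), cpd preinc 15 min RT; start with NADPH (500 uM addition) then DTNB (15 mM addition). Kinetic TNB absorbance, 405 nm filter. Four-parameter Hill fit across titration.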
# AMA1-RON2 inh = AMA1-RON2 (P. falciparum) interaction inhibition; AlphaScreen AMA1-biotinylated RON2 peptide binding; Potency, µM (doses to about 58.2 µM), for inactives: top-dose activity change, negative = inhibition, most hits filed as inhibitors; AID 720542; hit rate 0.2% among 360,000;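 note: 0% = vehicle wells and -100% = peptide control; nearly all actives have a fitted effect of over 45% in size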
#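 AMA1 (3D7) with his tag at 25 nM final met compounds first, then biotinylated RON2 peptide at 25 nM; detection used donor plus acceptor beads, 10 µg/mL apiece, read by AlphaScreen after 30 min at room temperature.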
# Active calls of the source: *; ? = inconclusive; / = not tested or not shown; ! = not active in a repeat; [ ] = remark or other dose. Compounds with a hit are over-represented: about 11% of the library has one in this group of screens. Unless noted, calls come from the whole dose curve; as a rule, active = well fitted curve in the direction sought with a large enough effect; inconclusive = small, poorly fitted or top-dose-only effect, or another doubt; inactive = no such curve, though single readings can be large; an effect the other way counts as inactive or inconclusive. Potency is the fitted concentration of half-maximal effect.
SMILES,Pf growth 96h,NS1 function inh,Pf growth 48h,Sm TGR block,AMA1-RON2 inh
COc1ccc(/C=C/c2ccc3c(Br)ccc(O)c3n2)cc1,6%,1%,17%[0.00184 µM],-8%,77%
CCN1CCN(c2oc(-c3ccccc3)nc2S(=O)(=O)c2ccc(C)cc2)CC1,12µM*,/,13µM*,-11%,-18%
Cc1cccc(N2CCN(C(=O)c3cnn(-c4cccc(Cl)c4C)c3C3CCNCC3)CC2)c1C,/,/,/,2%,/
O=C1C2CCCN2C(c2ccccc2)N1c1ccc(F)cc1 (centres undefined),?,7%,/,0%,6%
Fc1cccc(-c2cc3nc4c(c(N5CCC6(CC5)OCCO6)n3n2)CCCC4)c1,14%,-41%,9.3µM*,9%,2%
Cc1cc(N(C)C)nc(Nc2ccccc2)n1,12µM*,/,13µM*,-5%,-8%
CC1(C)CC2CC(C)(CN2S(=O)(=O)c2cccc(C(=O)OCC(N)=O)c2)C1 (centres undefined),3%,/,1%,40µM*,-10%
Cc1ccc(S(=O)(=O)N/N=C/c2cccc3c2OCCO3)cc1,2.1µM*,-10%,1%,-9%,11%
COc1ccc(CNC(=O)CSc2ncc(S(=O)(=O)c3ccc(C)c(Cl)c3)c(=O)[nH]2)cc1,/,/,/,-4%,/
CCC(=O)Nc1sc2c(c1C(N)=O)CCC2,83%,-19%,13%,?,2%
O=c1[nH]c2ccc(NCc3ccc(-c4ccc(F)cc4)o3)cc2[nH]1,/,/,/,-3%,/
Cc1cc(N=Nc2ccccc2C)ccc1N,/,/,/,/,11µM*
COC(=O)c1nnn(-c2cccc(C)c2)c1N,/,/,/,1%,/
Cc1ccc(C)c(NC(=O)C(Sc2nc3ccccc3c(=O)n2CC(C)C)c2ccccc2)c1 (centres undefined),2.6µM*,12%,3.7µM*,2%,-12%
CCCCOc1ccc(-c2cc3c(=O)n(CC(=O)Nc4ccc(Cl)cc4Cl)ccn3n2)cc1,/,/,/,-3%,/
COc1ccc(C)cc1NC(=O)c1cc2c(s1)-c1ccccc1SC2,/,/,/,3%,/
COc1cccc(CNC(=O)c2ccc(Cl)c(S(=O)(=O)N3CCOCC3)c2)c1,6.6µM*,/,8.3µM*,13%,7%
Cc1cc(C)n(S(=O)(=O)c2ccccc2)n1,5%,5%,-1%,1%,7%
Cc1ccccc1OCC(=O)Nc1cc(S(=O)(=O)N2CCOCC2)ccc1N1CCCC1,7.4µM*,/,10µM*,-4%,-9%
COc1ccc2ccccc2c1C1CC(=O)N2CN(C)CSC2=C1C#N (centres undefined),2%,?,0%,10µM*,-6%
COc1ccccc1N(CC(=O)NCc1ccccc1)S(=O)(=O)c1cccs1,/,/,/,/,7%
NC(=O)C1CCN(C2CC(=O)N(Cc3ccc(N4CCCC4=O)cc3)C2=O)CC1 (centres undefined),/,-11%,5%,35µM*,17%
CCOC(=O)c1c(C)nc2ccccc2c1-c1ccccc1,-19%,-31%,3%,1%,4%
Oc1ccccc1CNCc1ccccc1,?,/,?,7%,0%
COC(=O)c1ccccc1NC(=O)c1nn(C)c2c1COc1ccccc1-2,/,/,/,7.1µM*,/
SMILES,Pf growth 96h,NS1 function inh,Pf growth 48h,Sm TGR block,AMA1-RON2 inh
O=C(NN1CCOCC1)c1cc(-c2cccs2)nc2ccccc12,0%,1%,6%,2%,11%
Cc1csc(NC(=O)C(C)Oc2ccc(Cl)cc2C)n1 (centres undefined),?,/,13µM*,-2%,-4%
Cc1ccc(C)c(NC(=O)C(Sc2ncnc3ccccc23)c2ccccc2)c1 (centres undefined),42%,8%,-3%,-11%,-2%
O=C(N/N=C/c1ccc([N+](=O)[O-])o1)c1ccc(O)cc1,1µM*,-1%,1.7µM*,10%,-7%
CC(C)(C)CC(C)(C)NCC(O)COc1c(F)cc(Br)cc1F (centres undefined),0.59µM*,-8%,/,0%,-5%
O=C(Cc1ccsc1)N1CCc2c([nH]c3ccccc23)C1c1ccccn1 (centres undefined),14%,-8%,?,-5%,-1%
Clc1cc(/C=N\NC2=NCCN2)cc(Cl)n1,/,/,/,/,-12%
COc1ccc(Cn2c(=N)c(C(=O)NC3CCCCC3)cc3c(=O)n4ccccc4nc32)cc1,1.9µM*,-13%,4.7µM*,14%,-3%
Cc1cccc(N(CC(=O)NCCSCc2ccco2)S(=O)(=O)c2ccccc2)c1,?,-6%,?,32µM*,7%
O=C(Cc1c(O)c2ccccc2[nH]c1=O)N(Cc1ccccc1)Cc1ccccc1,28%,2%,7%,0%,33%
N#Cc1c(N2CCNCC2)nc(-c2ccco2)c2c1CCCC2,32%,4%,6%,7%,-1%
Cc1ccccc1CC1(CO)CCCN(C(=O)c2ccoc2)C1 (centres undefined),/,/,/,/,0%
Cc1cc2nc(-c3ccc(SCc4ccc(C#N)cc4)nc3)[nH]c2cc1C,7.4µM*,22%,?,-18%,1%
Cc1ccc2cc(CN(C(=O)c3cccc(Cl)c3)c3ccccc3)c(=O)[nH]c2c1,/,/,/,-1%,/
Cc1ccccc1CCNC(=O)C1CCC(=O)N(CCc2cccc(F)c2)C1 (centres undefined),2%,-2%,-18%,-16%,-14%
COc1ccc(OC)c(NC(=O)N2CCN(Cc3nc4ccc(C)cc4o3)CC2)c1,/,/,/,4%,/
Cc1cc(C)cc(NC(=O)c2ccc([N+](=O)[O-])o2)c1,?,/,13µM*,35µM*,-6%
Cc1nc2ccccc2nc(=O)c1NNc1ccccc1,6.7µM*!,-3%,87%,-3%,-5%
COC(=O)c1ccc(CNC(=O)c2nc(Cn3nc(C)c(Br)c3C)no2)cc1,/,/,/,9%,/
O=C(N/N=C/c1cn(-c2ccccc2)nc1-c1ccc(F)cc1)c1ccc2c(c1)OCO2,13µM*,?,?,10%,-2%
O=C(CCCCCCC(=O)Nc1ccccc1)NO,0.13µM*,/,0.21µM*,/,/
CC(=O)c1ccc(OCC(O)CN2C(C)CCCC2C)cc1 (centres undefined),8.3µM*,-1%,/,3%,-7%
COc1ccc(C(=O)NNC(=O)C(NC(=O)c2ccccc2NC(=O)c2ccco2)C(C)C)cc1 (centres undefined),2%,27%,-4%,-8%,103%
NC(=O)N[C@H]1NC(=O)NC1=O,21%[12.8 µM],/,-6%[12.8 µM],/,/
Cc1ccsc1C(=O)N1CCC1(C)C(=O)Nc1ccc2c(c1)OCCO2 (centres undefined),/,/,/,/,-8%
SMILES,Pf growth 96h,NS1 function inh,Pf growth 48h,Sm TGR block,AMA1-RON2 inh
Brc1c(CSc2nc3ccccc3s2)nc2ncccn12,3.3µM*,-4%,3%,-11%,-7%
O=C(CC1C(=O)NCCN1Cc1ccc(Cl)c(F)c1)NCC1CCOCC1 (centres undefined),2%,-5%,-12%,40µM*,13%
O=C(Nc1ccc2c(c1)OCCO2)Nc1ccc2c(c1)OCO2,134%,/,279%,-2%,-23%
CCOc1ccccc1NC(=O)c1ccccc1-c1ccccc1,?,-9%,-15%,13%,3%
CC1(c2cc([N+](=O)[O-])cc([N+](=O)[O-])c2)CC(C)(C)N(C(=O)c2ccccc2)c2ccccc21 (centres undefined),4%,15%,2.3µM*,2%,-29%
CC(=O)c1ccc(N2CCN(C(=O)NCc3noc4ccc(C)cc34)CC2)cc1,/,/,/,2%,/
CCn1c(=O)c2sccc2n2c(CCCC(=O)N3CCN(c4cccc(Cl)c4)CC3)nnc12,/,/,/,1%,/
